In the library only some 2.3% were active in any assay of this set; here they are far more common.
BCLXL inh: inhibitors of human Bcl-xL, primary screen, biochemical, fluorescence polarization, HTS; Bcl-2-like protein 1 (Homo sapiens), Q07817; hit rate 0.7% among 320,000; AID 2129, 2009; GST-Bcl-xL / FITC-Bim BH3 peptide fluorescence polarization; inhibition, % at 10.9 µM;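 active = inhibition above the mean of all tested compounds plus 3 SD, cutoff set per campaign, cut at about 30% in these data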;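 note: inhibitors lower millipolarization by displacing the labeled peptide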
Target sequence (Q07817 whole entry, looked up): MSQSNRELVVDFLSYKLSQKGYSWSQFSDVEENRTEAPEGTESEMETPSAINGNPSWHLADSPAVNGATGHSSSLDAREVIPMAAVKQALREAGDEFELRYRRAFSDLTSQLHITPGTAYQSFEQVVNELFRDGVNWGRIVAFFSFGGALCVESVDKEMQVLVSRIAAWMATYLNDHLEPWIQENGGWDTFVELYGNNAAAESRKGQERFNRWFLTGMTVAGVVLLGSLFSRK
Mcl1 Bid PPI: Mcl-1/Bid binding inhibitors, primary screen, biochemical, TR-FRET, 1536-well | AID 1021, 2008 | hit rate 0.97% among 220,000 | TR-FRET Mcl-1/Bid-Dy647 peptide binding | inhibition, % at 21.7 µM | Induced myeloid leukemia cell differentiation protein Mcl-1 (Homo sapiens), Q07820;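 active = compounds that cut the binding signal by more than half at the single screening dose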;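 note: His-tagged Mcl-1 with europium anti-His antibody binding Bid BH3 peptide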
Target sequence (Q07820 whole entry, looked up): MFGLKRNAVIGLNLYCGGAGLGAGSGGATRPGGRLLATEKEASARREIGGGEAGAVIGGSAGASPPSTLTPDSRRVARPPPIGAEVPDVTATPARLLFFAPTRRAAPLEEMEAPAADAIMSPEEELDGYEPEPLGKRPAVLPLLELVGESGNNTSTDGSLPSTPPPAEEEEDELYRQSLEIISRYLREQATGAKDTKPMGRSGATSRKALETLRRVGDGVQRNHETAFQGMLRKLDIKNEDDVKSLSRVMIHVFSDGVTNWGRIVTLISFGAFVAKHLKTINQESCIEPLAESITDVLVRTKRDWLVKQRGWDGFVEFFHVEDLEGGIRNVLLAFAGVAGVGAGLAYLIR
Bim-Mcl-1: inhibitors of Bim peptide binding to Mcl-1, primary screen, biochemical, bead-based flow cytometry, multiplex; inhibition, % at 10 µM; Bim peptide-Mcl-1 binding; Induced myeloid leukemia cell differentiation protein Mcl-1 (Homo sapiens), Q07820; hit rate 0.1% among 190,000; in the data active = inhibition above about 40%
MCL1 BIM primary: inhibitors of MCL1 binding to BIM-BH3, primary screen, biochemical, fluorescence polarization; AID 2057, 2009; hit rate 0.68% among 320,000; inhibition, % at 10.9 µM; GST-MCL1 / FITC-Bim-BH3 fluorescence polarization; Induced myeloid leukemia cell differentiation protein Mcl-1 (Homo sapiens), Q07820;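 active = inhibition above the mean inhibition of all tested compounds plus 3 SD, set per campaign, cut at about 40% in these data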;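 note: higher means more loss of mP so more displacement of Bim peptide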
Mcl1 Noxa PPI: Mcl-1/Noxa binding inhibitors, primary screen, biochemical, TR-FRET, 1536-well. Induced myeloid leukemia cell differentiation protein Mcl-1 (Homo sapiens), Q07820. TR-FRET Mcl-1/Noxa peptide binding, 2 h. inhibition, % at 21.7 µM. AID 1022, 2008. hit rate 1.5% among 220,000;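 active = compounds that cut the protein-peptide binding signal by more than 50% relative to plate controls in a single-dose test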;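 note: His-tagged Mcl-1 with rhodamine Noxa BH3 peptide and terbium anti-His antibody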
GLD-1 RNA inh: GLD-1/TGE RNA complex disruptors, primary screen, biochemical, fluorescence polarization; Female germline-specific tumor suppressor gld-1 (Caenorhabditis elegans), Q17339; purified GLD-1 + fluorescein TGE RNA; inhibition, % at 5.96 µM; hit rate 0.44% among 320,000; AID 2280, 2010;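 active = percent inhibition above a per-plate cutoff, the plate mean of test compounds plus 3 SD, cut at about 30% in these data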
Of the large screens only hits and unclear results are named; the others gave an inactive call.

O=C(COc1ccccc1)NC(=S)Nc1ccc2c(c1)Cc1ccccc1-2	Mcl1 Noxa PPI 52
CCCN1C(=O)/C(=C\c2nc3ccccc3c(=O)[nH]2)c2ccccc21	Mcl1 Bid PPI 50.5 (no result: BCLXL inh, MCL1 BIM primary, GLD-1 RNA inh)
Nc1cccc(S(=O)(=O)NC2=NCCC2)c1	none
CCOC(=O)c1nnc(-c2ccc(C)cc2)nc1Sc1ccc(Cl)cc1	Mcl1 Bid PPI 55
S=c1[nH]nc(-c2cccc(Cl)c2)n1CCN1CCCCC1	Mcl1 Bid PPI 95.5
CC(=O)Nc1ccc(-c2csc(NC(=O)C3CC(=O)N(c4ccc5c(c4)OCCO5)C3)n2)cc1 (stereo unspecified)	Mcl1 Noxa PPI 87 (no result: Bim-Mcl-1)
Cc1nc(NC(=O)c2ccc(Cl)cc2)sc1-c1csc(Nc2cccc(F)c2)n1	Mcl1 Noxa PPI 50.9
CCC(NC(=O)c1cc(COc2cc(C)c(Cl)c(C)c2)on1)c1ccncc1 (stereo unspecified)	none (no result: Mcl1 Bid PPI, Bim-Mcl-1, Mcl1 Noxa PPI)
CCc1ccc(S(=O)(=O)Nc2ccc(O)c3c(=O)cc(-c4ccccc4Cl)oc23)cc1	none (no result: Bim-Mcl-1)
CCCCCCCCCc1nc(N)n[nH]1	none
Cc1ccc(-c2cc(C(=O)Nc3ccc(S(=O)(=O)Nc4ncccn4)cc3)[nH]n2)c(O)c1C	Mcl1 Noxa PPI 56 (no result: Bim-Mcl-1)
Cc1ccc2[nH]c(O)c(N=NC(=O)c3ccc(NS(=O)(=O)c4cccs4)cc3)c2c1	Mcl1 Noxa PPI 70.7 (no result: Bim-Mcl-1)
O=C(O)c1ccccc1C(=O)Nc1ccc(-n2nc(C(F)(F)F)cc2C(F)(F)F)cc1	none (no result: Bim-Mcl-1)
COc1cc(CNn2cn[nH]c2=S)cc(Br)c1OCc1ccccc1F	none
Cc1cccc(S(=O)(=O)c2c(N)n(Cc3ccco3)c3nc4ccccc4nc23)c1	BCLXL inh 37, GLD-1 RNA inh 69
O=C(O)c1ccc(N2C(=O)/C(=C/c3ccc(-c4ccc([N+](=O)[O-])cc4)o3)C=C2c2ccccc2)cc1	Mcl1 Bid PPI 99.4, Mcl1 Noxa PPI 107.9
Cn1c2ccccc2c(=O)c2ccc(NCCc3cccs3)cc21	GLD-1 RNA inh 79.2 (no result: BCLXL inh, Mcl1 Bid PPI, Bim-Mcl-1, MCL1 BIM primary, Mcl1 Noxa PPI)
O=[N+]([O-])c1cc(Cc2ccccc2)cc(C=Nc2ccc(N3CCOCC3)cc2)c1O	none
CN1CCN(c2ccc(Cl)cc2NC(=O)c2ccc(S(=O)(=O)N(C)C)cc2)CC1	Mcl1 Noxa PPI 54.9
CCOC(=O)c1sc(SCC(=O)Nc2ccc(N(C)C)cc2)nc1N	Mcl1 Noxa PPI 72.5
O=C(COC(=O)CCC1CCCC1)Nc1ccccc1OC(F)F	none
O=c1[nH]c2cc3c(cc2cc1CN(Cc1ccccc1)Cc1nnnn1Cc1ccco1)OCCO3	none (no result: BCLXL inh, MCL1 BIM primary, GLD-1 RNA inh)
Cc1cc(C(N)=O)c2ccccc2n1	none
CCN1C(=O)/C(=C2\SC(=S)N(NC(=O)c3ccccc3O)C2=O)c2ccccc21	Mcl1 Noxa PPI 65 (no result: Bim-Mcl-1)
COc1cc(C2C(C#N)=C(N)Oc3cc(C)n(CC4CCCO4)c(=O)c32)cc2c1OCO2 (stereo unspecified)	none (no result: BCLXL inh, MCL1 BIM primary, GLD-1 RNA inh)
CCC(c1nnnn1CCOC)N1CCN(Cc2ccccc2)CC1 (stereo unspecified)	none
CC(C)c1ccc(C2C3CSCC=C3C(C#N)=C(N)C2(C#N)C#N)cc1 (stereo unspecified)	none
COc1ccccc1CNC(=O)CC(NS(=O)(=O)c1ccc(C)cc1)c1ccco1 (stereo unspecified)	Mcl1 Bid PPI 92.2
CCCCn1c(NCc2ccc(N(C)C)cc2)nc2ccccc21	Mcl1 Noxa PPI 89.4 (no result: Bim-Mcl-1)
COc1cc(/C=N/NC(=O)C2c3ccccc3Oc3ccccc32)ccc1O	Mcl1 Noxa PPI 79.0
O=S(=O)(Nc1ccc2c(c1)OCCO2)c1cccc2nsnc12	Mcl1 Bid PPI 61.0
O=C1C2C3CCC(C3)C2C(=O)N1Cc1ccccc1 (stereo unspecified)	none
O=C(/C=C/c1ccco1)c1ccc(NC(=O)C23CC4CC(CC(C4)C2)C3)cc1	Mcl1 Noxa PPI 60
CCN1C(Nc2ccccc2)=NC[C@@H]1C	none (no result: Mcl1 Bid PPI, Bim-Mcl-1, Mcl1 Noxa PPI)
N#CC1=C(N)C(C#N)(C#N)C(c2ccncc2)C2CN(C(=O)OCc3ccccc3)CC=C12 (stereo unspecified)	none
COc1ccc(NC(=O)c2ccccc2NS(C)(=O)=O)cc1OC	Mcl1 Bid PPI 50.9
Fc1ccc(Br)cc1C1C=C(c2ccc(Br)cc2)Nc2ncnn21 (stereo unspecified)	none
O=C(Nc1ccc(N2CCOCC2)cc1)c1ccc2nc(-c3ccco3)c(-c3ccco3)nc2c1	none
Cc1nn(C)c(C)c1NC(=O)CSc1nc(Cc2ccccc2)nc2c1cnn2-c1ccccc1	none (no result: Mcl1 Bid PPI, Bim-Mcl-1, Mcl1 Noxa PPI)
CCOC(=O)Cc1csc(NC(=O)CSc2nnnn2-c2ccc(C)c(C)c2)n1	Mcl1 Bid PPI 80
CN(C)c1ccc(NC(=O)CSc2nc(N)c(C(=O)Nc3ccc(N(C)C)cc3)s2)cc1	Mcl1 Noxa PPI 72.9
CC(C(=O)Nc1ccc([N+](=O)[O-])cc1)N1CCN(C/C=C/c2ccccc2)CC1 (stereo unspecified)	Bim-Mcl-1 41
CCc1ccc2[nH]c(=O)c(C(c3nnnn3CC3CCCO3)N3CCN4CCCC4C3)cc2c1 (stereo unspecified)	Mcl1 Bid PPI 95.5
CCCc1nc2c(C)ccc(C)c2c(N)c1CC	Mcl1 Bid PPI 58
Cn1c(SCc2ccc([N+](=O)[O-])cc2)nc2c(c1=O)SCC2	none
Cc1ccccc1OCC(=O)N/N=C/c1ccc([N+](=O)[O-])o1	none
COc1ccc(-c2cc(C(=O)O)c3c(C)nn(-c4ccccn4)c3n2)cc1	none
COc1ccc([C@H]2CC(=O)C=C(c3cc4ccccc4s3)C2)cc1	none (no result: Mcl1 Bid PPI, Bim-Mcl-1, Mcl1 Noxa PPI)
COc1ccc(CCNC(=O)C2CCN(S(=O)(=O)c3cccc4nonc34)CC2)cc1OC	Mcl1 Noxa PPI 66
COc1ccccc1CN(Cc1cc2cc3c(cc2[nH]c1=O)OCCO3)Cc1nnnn1Cc1ccco1	BCLXL inh 32.3
O=[N+]([O-])c1ccccc1OCc1nc(-c2cccs2)no1	none
Cc1[nH]nc2c1C1(CCN(Cc3ccccc3)CC1)C(C#N)=C(N)O2	BCLXL inh 40.3
O=S(=O)(NCc1ccccc1)c1ccc(Cl)cc1	none
COc1ccc(Nc2cc(C)nc3c(C)cccc23)cc1OC	none (no result: Mcl1 Bid PPI, Bim-Mcl-1, Mcl1 Noxa PPI)
O=C1c2sc3nc4ccccc4n3c2C(=O)N1c1ccccc1Cl	Mcl1 Noxa PPI 62
COc1cccc(N/C=C/c2onc(C)c2[N+](=O)[O-])c1	Mcl1 Noxa PPI 55.2
COc1ccc(C(=O)NNC(=O)CN(C)S(=O)(=O)c2ccc(Cl)cc2)c(OC)c1OC	none (no result: Mcl1 Bid PPI, Bim-Mcl-1, Mcl1 Noxa PPI)
COc1cccc(N2CCN(C(=O)NC3CCCCC3)CC2)c1	Mcl1 Bid PPI 94
COC(=O)c1cccc(NC(=S)N2CCN(c3ccccc3F)CC2)c1	none
Cc1sc2cc3c(c(C(=O)c4ccccc4)[n+]2c1C)-c1cccc2cccc-3c12	none

Screens (PubChem BioAssay)
